The list is not random: actives were taken first. Their share in the collection is about 0.81%.
TRHR agonist = TRH receptor (human) agonism. P34981. TRHR cells, calcium flux fluo-8, FDSS agonist mode. activation, % at 2 µM. hit rate 0.18% among 360,000. AID 493084; in the data active means activation above about 30%; further: 0% is about no effect
Target sequence (P34981 whole entry, looked up): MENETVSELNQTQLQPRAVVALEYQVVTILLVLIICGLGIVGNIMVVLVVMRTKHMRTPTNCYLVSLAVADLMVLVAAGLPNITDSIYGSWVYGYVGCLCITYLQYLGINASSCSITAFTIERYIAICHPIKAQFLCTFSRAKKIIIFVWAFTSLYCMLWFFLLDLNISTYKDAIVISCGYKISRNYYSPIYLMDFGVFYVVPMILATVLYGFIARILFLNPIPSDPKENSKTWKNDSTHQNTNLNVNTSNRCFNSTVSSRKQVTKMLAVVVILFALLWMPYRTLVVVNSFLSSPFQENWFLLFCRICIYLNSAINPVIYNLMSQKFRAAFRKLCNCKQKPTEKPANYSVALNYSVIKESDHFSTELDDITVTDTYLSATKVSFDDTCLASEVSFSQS
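Steps: seed TRHR cells overnight; add fluo-8 no-wash Ca dye, RT 30 min–1.5 h; record 10 s baseline; pin-transfer compounds; monitor fluorescence 1 cycle/s for the agonist window. Calcium increases flag candidate agonists.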
TRPML1 ag = human mucolipin-1 channel agonism. Q9GZU1. TRPML1-expressing cells, Ca2+ dye fluorescence, FDSS. activation, % (no concentration beside the values). hit rate 0.12% among 410,000; in the data active means activation above about 50%; further: 0% is about no effect
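Tetracycline-induced TRPML1-DL cells are seeded and incubated overnight before loading with a no-wash Ca2+ dye and quencher. Agonist activity is taken from the 110 s fluorescence read following compound pin-transfer on an FDSS, before EC80 54-4 challenge.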
TRHR enhancer = TRH receptor (human) allosteric enhancement; P34981; TRHR cells, fluo-8 calcium fluorescence, EC20 TRH enhancement; enhancement, % at 2 µM; hit rate 0.66% among 360,000; AID 493056; in the data active means enhancement above about 30%; further: 0% is about no effect
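Enhancer read-out: after compound pinning and an initial kinetic agonist-mode read, an EC20 of TRH (10 nM final) was injected and fluo-8 calcium signal (Ex 480/Em 530) followed at 1 s/cycle for 100 cycles in TRHR-expressing cells.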
TRPML1 inh = inhibitors of human TRPML1 channel; Q9GZU1; TRPML1-inducible cells, Ca2+ dye fluorescence, FDSS; active compounds read low; inhibition of EC80 agonist-evoked calcium signal; activity change, negative = inhibition, % (no concentration beside the values); hit rate 0.02% among 390,000; in the data active means activity change below about -50%;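 further: stimulus is agonist 54-4 at its EC80 concentration; on the % scale 0 is the no-effect control and ±100 the full control effect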
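Calcium fluorescence in TRPML1-DL cells induced overnight with Tet: a 110 s read after compound pin addition, then a 110 s antagonist read after challenge with 54-4 at 4 uM final (EC80).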
The depositor's hits bear a star; ? = inconclusive; nt = not tested or not shown.

SMILES	TRHR agonist	TRPML1 ag	TRHR enhancer	TRPML1 inh
C/C(=C\COc1cc(=O)[nH]c2ccccc12)CCC(O)C(C)(C)O (stereo not given)	0	nt	32*	nt
O=S(=O)(Nc1cccc2cccnc12)c1ccc(S(=O)(=O)N2CCCC2)cc1	1	66*	-6	-3
CC1CCN(C2=C(NS(=O)(=O)c3ccc(Br)cc3)C(=O)c3ccccc3C2=O)CC1	-1	0	-3	-11
O=C(O)CC1(CC(=O)Nc2ccc3ccccc3n2)CCCCC1	0	1	32*	-4
COc1ccccc1-n1cnc2cc(NCc3ccccn3)ccc21	-1	0	-2	-51*
Cc1cccnc1NC(=O)Nc1cccc(Cl)c1	0	0	32*	5
COc1ccc(OC)c(/C=C2\Cc3ccccc3C2=O)c1	nt	0	nt	nt
COc1ccc(NC(=O)c2cc(-c3ccccc3)on2)cc1OC	0	0	1	10
Cc1cc2c(s1)c1cnn(Cc3cc(C(F)(F)F)cc(Cl)c3F)c(=O)c1n2C	2	nt	6	nt
CCC(CO)N=CC1=C(O)CC(c2ccccc2)CC1=O (stereo not given)	0	1	32*	5
COc1cc(C(=O)NCCc2cn3ccccc3n2)cc(OC)c1OC	0	0	30*	38
C=CCC1[C@H](C)[C@H]2[C@@H]3CC[C@@H](C3)[C@H]2CN1S(=O)(=O)c1ccc(C)cc1 (stereo not given in full)	nt	54*	nt	-13
CCOC(=O)c1oc2ccc(S(=O)(=O)n3nc(-c4ccc(Cl)cc4)cc3N)cc2c1C	0	-1	2	32
CCN1CCN(Cc2c(O)ccc3c2O/C(=C\C=C\c2ccccc2)C3=O)CC1	0	?	11	-25
COc1cc(OC)c(-c2c3cc(O)c(=O)cc-3oc3cc(O)c(O)cc23)cc1OC	266*	112*	152*	-10
COc1cc2c(cc1OC)CN(CC(=O)NC(=O)NCc1ccccc1)CC2	0	-1	-1	-4
N#Cc1nc(-c2ccccc2)cc(-c2ccccc2)n1	nt	1	nt	nt
COc1cc(N(C)C)ccc1/C=C1\C=Cc2ccccc21	nt	0	nt	nt
Cc1ccccc1NC(=O)Nc1nnc(N(C)Cc2ccccc2)s1	-1	1	0	20
CN(C)CCCNc1ncnc2c1cnn2-c1ccccc1	1	-1	-5	2
COc1ccc(OC)c2c(/C=C/c3c(C)[nH]c4ccccc34)ccnc12	nt	1	nt	nt
COc1cccc(-c2ccc(=O)n(CC(=O)NCCN3CCOCC3)n2)c1	1	-1	0	-63*
CC(=O)c1ccc(-c2ccc(-c3cc(=O)oc4c(C(C)C)ccc(C)c34)cc2)cc1	nt	64*	nt	-1
CN(C)c1ccc(CCc2ccnc3ccccc23)cc1	nt	-1	nt	nt
CC(=O)Nc1ccc(NS(=O)(=O)c2ccc3c(c2)CC(C)N3C(=O)C2CCC2)cc1 (stereo not given)	0	-1	46*	-3
SMILES	TRHR agonist	TRPML1 ag	TRHR enhancer	TRPML1 inh
O=C(O)c1ccc(S(=O)(=O)NCc2cccnc2)cc1	0	-2	35*	11
Cc1ccccc1NC(=O)CSc1nc(N)c(C#N)c(-c2cccs2)c1C#N	2	0	1	11
O=c1cc(CCl)nc(Cc2c(Cl)cccc2Cl)[nH]1	nt	1	nt	-8
CC(C)N1CC2=C(OC(N)=C(C#N)C2c2cccnc2)/C(=C/c2cccnc2)C1 (stereo not given)	0	3	34*	9
Cc1ccc(NC(=O)c2ccc(NC(=O)C3CCCC3)cc2)c(C)c1	nt	-1	nt	nt
CCN(CC)c1ccc(/C=C2\C(=O)c3ccc(C(=O)O)cc3C2=O)cc1	106*	78*	24	-16
CCOC(=O)c1cnc2ccccc2c1Nc1cc(C(=O)O)ccc1C	0	1	37*	7
CCCCCCCCNc1ccc(/C=C/c2ccnc3ccccc23)cc1	nt	0	nt	nt
CC(C)(C)n1ncc2c(=O)n(Cc3ccc(C(F)(F)F)cc3)cnc21	nt	2	nt	10
CC(=O)Oc1cccc(-c2nc3ccccc3c(=O)o2)c1	0	3	-4	18
O=C(NCCCN1CCCC1=O)c1cccc(NS(=O)(=O)c2ccccc2)c1	0	-1	3	-6
CC1C/C(=C/c2ccncc2)C(=O)/C(=C/c2ccncc2)C1 (stereo not given)	2	0	-2	45
CN(C)c1ccc(C=C2C(=O)c3ccccc3C2=O)cc1	nt	51*	nt	nt
O=C(NCCS(=O)(=O)N1CCCCCC1)c1ccc(F)cc1	0	0	30*	20
COc1ccc(/C=C2\SC(=O)N(CCCC(=O)Nc3ccc(C(=O)O)cc3)C2=O)cc1OC	-1	-1	8	9

Source: PubChem (National Center for Advancing Translational Sciences (NCATS))
